Results filed as inconclusive are left out. Activity calls are given as the source filed them. Unless noted, calls follow the shape of the dose curve; as a rule, active = well fitted curve in the direction sought with a large enough effect in the repeat runs; inconclusive = weak or mixed curves; inactive = no such curve, though single readings can be large; an effect the other way counts as inactive or inconclusive.
Legend:
[1] = target: Nuclear receptor subfamily 1 group I member 3 (Homo sapiens) (UniProt Q14994); assay: qHTS assay to identify small molecule agonists of the constitutive androstane receptor (CAR) signaling pathway (AID 1224839);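 also: HepG2 cells stably carrying human CAR and a CYP2B6 luciferase reporter; series mostly up to about 92 µM; nearly all actives have a fitted effect of over 15% in size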
Method in brief: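 Luminescence read-out (ONE-Glo, 30 min, room temperature) from double-stable HepG2-CYP2B6-hCAR cells exposed 24 h to 15-point compound series in presence of 0.75 uM PK11195 final.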

[2] = qHTS assay to identify small molecule antagonists of the estrogen related receptor signaling pathway with the pleiotropic PPARgamma coactivator (PGC) from Tox21 10K library - cell viability counter screen (AID 1224840; active = well fitted cell-killing curve with a large enough effect in the repeat runs, not every such curve was filed as active; also: nearly all actives have a fitted effect of over 40% in size)
Method in brief: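 Compounds in DMSO, alongside positive and negative controls, were pinned onto PGC/ERR cells (2,000 per well). Exposure lasted 17.5 hours at 37 C, followed by a 30-minute CellTiter-Fluor incubation and fluorescence reading.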

[3] = target: Thyrotropin receptor (Homo sapiens) (UniProt P16473); assay: qHTS assay to identify small molecule agonists of the thyroid stimulating hormone receptor (TSHR) signaling pathway (AID 1224843; calls by dose curve; also: nearly all actives have a fitted effect of over 45% in size)
Method in brief: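 Cell line HEK293 with TSHR; density 800/well. Exposure 30 min RT. Readout HTRF cAMP (cAMP-d2/anti-cAMP-cryptate), 1 h RT before reading.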

[4] = qHTS assay to identify small molecule agonists of the hypoxia (HIF-1) signaling pathway - cell viability counter screen (AID 1224844; calls by dose curve; also: nearly all actives have a fitted effect of over 50% in size)
Method in brief: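 Luminescent ATP content (CellTiter-Glo, 30 min, room temperature) served as the viability measure in HRE-bla ME-180 cells exposed to compounds for 17 hrs in low-serum medium (0.5% dialyzed FBS).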

[5] = qHTS assay to identify small molecule agonists of H2AX (AID 1224845; active = well fitted activation curve with a large enough effect in the signal ratio in the repeat runs, not every such curve was filed as active; the % refers to the signal ratio)
Method in brief: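 Wild-type CHO-K1 cells plated overnight, then exposed 3 hr at 37C to compounds at 15 concentrations (0.76% DMSO). Lysed, then HTRF anti-pH2AX(S139)-cryptate/anti-H2AX-d2 detection after 24 hr at room temperature; emissions 665 and 620 nm.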

[6] = qHTS assay to identify small molecule agonists of the hypoxia (HIF-1) signaling pathway (AID 1224846; active = well fitted activation curve with a large enough effect in the signal ratio in the repeat runs, not every such curve was filed as active; the % refers to the signal ratio)
Method in brief: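 Measured by blue/green FRET after loading CCF4-AM: beta-lactamase expressed from a hypoxia response element in ME-180 cells. Test agents were delivered in DMSO and left 17 hrs; cells had been plated 5 hrs earlier in low-serum (0.5% dialyzed FBS) medium.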

[7] = qHTS RealTime-Glo MT Cell Viability Assay in HepG2 cells - 24 hour (AID 1224867); also: nearly all actives have a fitted effect of over 50% in size
Method in brief: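 HepG2 cells were seeded at 600 cells/well together with NanoLuc luciferase and a cell-permeant prosubstrate, preincubated 5 h at 37 C/5% CO2, then pin-dosed with compounds in DMSO. Nonlytic luminescence from viable cells was read at each time point.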

[8] = qHTS RealTime-Glo MT Cell Viability Assay in HEK293 cells - 32 hour (AID 1224868); also: top concentration of the series differs between compounds; nearly all actives have a fitted effect of over 50% in size
Method in brief: (§1)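 HEK293 cells were seeded at 600 cells/well together with NanoLuc luciferase and cell-permeant prosubstrate, preincubated 5 h at 37 C/5% CO2, then given compound in DMSO by pintool. Luminescence from viable-cell prosubstrate reduction was read repeatedly over 40 h.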

[9] = A CellTox Green Cytotoxicity Assay to monitor cytotoxicity in HEK293 cells - 0 hour (AID 1224869); also: nearly all actives have a fitted effect of over 50% in size
Method in brief: (§2)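 Each value comes from one timepoint of a single continuous run in which HEK293 cells with CellTox Green were exposed to compound for up to 40 h at 37 C, dye fluorescence rising with cell death.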

[10] = qHTS RealTime-Glo MT Cell Viability Assay in HepG2 cells - 40 hour (AID 1224870); also: nearly all actives have a fitted effect of over 50% in size
Method in brief: (§3)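 HepG2 cells mixed with RealTime-Glo MT reagents (NanoLuc plus cell-permeant prosubstrate) were seeded at 600 cells/well, incubated 5 h at 37 C/5% CO2, then pinned with compounds in DMSO; nonlytic luminescence tracked viability during 40 h treatment.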

[11] = A CellTox Green Cytotoxicity Assay to monitor cytotoxicity in HEK293 cells - 40 hour (AID 1224871); also: nearly all actives have a fitted effect of over 45% in size
Method in brief: as §2

[12] = qHTS RealTime-Glo MT Cell Viability Assay in HEK293 cells - 16 hour (AID 1224872)
Method in brief: as §1

[13] = qHTS RealTime-Glo MT Cell Viability Assay in HepG2 cells - 8 hour (AID 1224873); also: nearly all actives have a fitted effect of over 55% in size
Method in brief: as §3

[14] = qHTS RealTime-Glo MT Cell Viability Assay in HEK293 cells - 40 hour (AID 1224874); settings: RealTime-Glo luminescence; max response: active compounds read low; also: nearly all actives have a fitted effect of over 50% in size
Method in brief: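 qHTS format; HEK293 cells with NanoLuc/prosubstrate reagent, 37 C/5% CO2 for 5 h pre-dosing; compounds 23 nL in DMSO; luminescence at each time point reflects viable cells.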

[15] = A CellTox Green Cytotoxicity Assay to monitor cytotoxicity in HEK293 cells - 24 hour (AID 1224875); also: series mostly up to about 77 µM; nearly all actives have a fitted effect of over 45% in size
Method in brief: as §2

[16] = qHTS assay to identify small molecule agonists of H2AX - cell viability counter screen (AID 1224847; calls by dose curve; also: top concentration of the series differs between compounds; nearly all actives have a fitted effect of over 30% in size)
Method in brief: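 CHO-K1 wt, 1000 cells/well, o/n 37C; cpds 15 conc, 3 h 37C, 0.76% DMSO; CellTiter-Glo, 30 min RT, luminescence.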
% is scaled to controls: 0 for no effect and ±100 for the full control effect.

Chain of Thyrotropin receptor (Homo sapiens) (P16473 whole entry, looked up): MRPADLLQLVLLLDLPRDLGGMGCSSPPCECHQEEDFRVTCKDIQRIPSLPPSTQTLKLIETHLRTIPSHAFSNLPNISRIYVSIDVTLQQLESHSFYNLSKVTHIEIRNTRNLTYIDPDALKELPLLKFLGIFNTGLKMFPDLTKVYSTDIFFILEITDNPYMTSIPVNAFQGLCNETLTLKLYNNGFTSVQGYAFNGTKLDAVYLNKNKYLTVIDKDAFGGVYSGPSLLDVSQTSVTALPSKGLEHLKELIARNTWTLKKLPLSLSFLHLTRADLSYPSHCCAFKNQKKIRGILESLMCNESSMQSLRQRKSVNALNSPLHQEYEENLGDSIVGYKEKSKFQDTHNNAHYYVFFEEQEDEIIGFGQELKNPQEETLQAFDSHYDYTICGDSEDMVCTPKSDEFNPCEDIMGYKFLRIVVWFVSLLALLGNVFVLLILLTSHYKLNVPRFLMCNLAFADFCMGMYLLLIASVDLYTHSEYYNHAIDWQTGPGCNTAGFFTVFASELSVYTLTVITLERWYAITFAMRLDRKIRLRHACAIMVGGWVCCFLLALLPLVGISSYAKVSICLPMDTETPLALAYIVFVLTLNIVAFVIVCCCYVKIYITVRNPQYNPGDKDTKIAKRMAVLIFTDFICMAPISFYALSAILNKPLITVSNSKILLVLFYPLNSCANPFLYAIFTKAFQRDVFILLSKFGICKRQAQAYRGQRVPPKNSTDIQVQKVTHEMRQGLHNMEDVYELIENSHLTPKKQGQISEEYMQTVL
Chain of Nuclear receptor subfamily 1 group I member 3 (Homo sapiens) (Q14994 whole entry, looked up): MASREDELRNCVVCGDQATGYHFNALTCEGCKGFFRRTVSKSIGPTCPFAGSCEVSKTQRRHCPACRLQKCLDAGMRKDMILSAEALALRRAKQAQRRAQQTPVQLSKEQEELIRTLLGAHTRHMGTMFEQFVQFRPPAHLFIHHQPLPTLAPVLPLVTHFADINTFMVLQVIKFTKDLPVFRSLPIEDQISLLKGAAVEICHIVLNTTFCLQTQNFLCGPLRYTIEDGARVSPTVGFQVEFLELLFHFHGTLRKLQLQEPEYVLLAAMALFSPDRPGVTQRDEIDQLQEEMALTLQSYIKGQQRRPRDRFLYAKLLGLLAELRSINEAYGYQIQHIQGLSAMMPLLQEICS

C=CCCCC
inactive: Potency [1] | outcome [2] | outcome [3] | outcome [4] | outcome [5] | outcome [6] | outcome [7] | Potency [8] | Potency [9] | outcome [10] | Potency [11] | Potency [12] | outcome [13] | max response [14] 10.8% | Potency [15]

CC(C)CO
inactive: Potency [1] | outcome [2] | outcome [3] | outcome [4] | outcome [5] | outcome [6] | outcome [7] | Potency [8] | Potency [9] | outcome [10] | Potency [12] | outcome [13] | max response [14] -4.29%

CC1=C(O)C(=O)C(C)O1 (configuration not stated)
inactive: Potency [1] | outcome [2] | outcome [3] | outcome [4] | outcome [5] | outcome [7] | Potency [8] | Potency [9] | outcome [10] | Potency [11] | Potency [12] | outcome [13] | max response [14] 2.72% | Potency [15]

C=CC(=O)CCCCC
inactive: Potency [1] | outcome [2] | outcome [3] | outcome [4] | outcome [5] | outcome [6] | outcome [7] | Potency [8] | Potency [9] | outcome [10] | Potency [11] | Potency [12] | outcome [13] | max response [14] -1.98% | Potency [15]

CN(C)CCOC(=O)C(c1ccccc1)C1(O)CCCC1 (configuration not stated)
inactive: Potency [1] | outcome [2] | outcome [3] | outcome [4] | outcome [5] | outcome [16] | outcome [7] | Potency [8] | Potency [9] | outcome [10] | Potency [11] | Potency [12] | outcome [13] | max response [14] -2.33% | Potency [15]

CC1OCCC1=O (configuration not stated)
inactive: Potency [1] | outcome [2] | outcome [3] | outcome [4] | outcome [5] | outcome [16] | outcome [7] | Potency [8] | Potency [9] | outcome [10] | Potency [11] | Potency [12] | outcome [13] | max response [14] 3.12% | Potency [15]

COc1cc(OC)nc(O[C@H](C(=O)O)C(OC)(c2ccccc2)c2ccccc2)n1
inactive: Potency [1] | outcome [2] | outcome [3] | outcome [4] | outcome [5] | outcome [6] | outcome [7] | Potency [8] | Potency [9] | outcome [10] | Potency [11] | Potency [12] | outcome [13] | max response [14] 4.04% | Potency [15]

CCC(C)C(=O)OCCc1ccccc1 (configuration not stated)
inactive: Potency [1] | outcome [2] | outcome [3] | outcome [4] | outcome [5] | outcome [6] | Potency [8] | Potency [9] | outcome [10] | Potency [12] | outcome [13] | max response [14] -0.807% | Potency [15]

CC(N)CCCC(C)(C)O (configuration not stated)
inactive: Potency [1] | outcome [2] | outcome [3] | outcome [4] | outcome [5] | outcome [16] | outcome [7] | Potency [8] | Potency [9] | outcome [10] | Potency [11] | Potency [12] | outcome [13] | max response [14] 10% | Potency [15]

CC1(C)Cc2cccc(N)c2O1
inactive: Potency [1] | outcome [2] | outcome [3] | outcome [4] | outcome [5] | outcome [7] | Potency [8] | Potency [9] | outcome [10] | Potency [11] | Potency [12] | outcome [13] | max response [14] 1.5% | Potency [15]

COC(=O)c1cc(Cl)cc(Cl)c1
inactive: Potency [1] | outcome [2] | outcome [3] | outcome [4] | outcome [5] | outcome [16] | Potency [8] | Potency [9] | outcome [10] | Potency [11] | Potency [12] | outcome [13] | max response [14] -0.635% | Potency [15]

CCCC(CC)c1ccccc1 (configuration not stated)
inactive: Potency [1] | outcome [2] | outcome [3] | outcome [4] | outcome [5] | outcome [16] | outcome [7] | Potency [8] | Potency [9] | outcome [10] | Potency [11] | Potency [12] | outcome [13] | max response [14] 11.4% | Potency [15]

CCOc1ccccc1OCC1CNCCO1 (configuration not stated)
inactive: Potency [1] | outcome [2] | outcome [3] | outcome [4] | outcome [5] | outcome [6] | outcome [7] | Potency [8] | Potency [9] | outcome [10] | Potency [11] | Potency [12] | max response [14] 2.19% | Potency [15]

— PubChem BioAssay (Tox21)
